In the library only some 2.9% were active in any assay of this set; here they are far more common.
CRFR2-BP ag: agonists of human CRF-binding protein/CRF-R2 receptor complex. AID 588473. HEK293 CRF-R2/CRF-BP, calcium dye fluorescence (FLIPR); percent of saturating CRF peptide response. activation, % at 13.2 µM. 350,000 tested, 0.46% active;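 active = activation of at least 50%, plus an integration ratio under a set limit after plate pattern correction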;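 note: plate controls were neutral control wells without compound for no effect and CRF at EC100 for full effect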
MEKK2 WT-MEK5: raises or lowers MEK5 binding to wildtype human MEKK2 PB1 domain. Q9Y2U5. bead flow cytometry, Alexa488-MEK5 binding to MEKK2 WT; actives lie on both sides. binding response (% of control), % at 10 µM. 290,000 tested, 1.1% active; in the data active = binding response below about 67% or above about 130%
ABCB6 inh MLPCN: inhibitors of human ABC transporter ABCB6. Q9NP58. K562-ABCB6 porphyrin accumulation, flow cytometry, 1 h; stronger effect = lower value. 360,000 tested, 0.19% active. fluorescence ratio to DMSO, % at 10 µM;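 active = fluorescence ratio to DMSO below 75%, the collection mean minus 3 SD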;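 note: signal is porphyrin accumulated inside mitochondria; 100% equals median channel fluorescence of DMSO control wells; lower ratio means ABCB6 inhibition with less porphyrin fluorescence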
CRFBP-R2 block: CRF-BP/CRF-R2 complex antagonism | HEK293 CRF-R2/CRF-BP, CRF-induced calcium fluorescence | inhibition, % at 11.8 µM | 350,000 tested, 0.59% active | AID 588475;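 active = inhibition of the ligand-induced calcium signal above about 50% at the single tested concentration, limit read from the data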
MEKK3 PB1 HTS: MEKK3-MEK5 PB1 interaction, increase or decrease; Q99759; bead-based flow cytometry, Alexa488-MEK5 binding to MEKK3; actives lie on both sides; 0 = blocked by unlabeled MEK5, 100 = vehicle; binding response (% of control), % at 10 µM; 290,000 tested, 1.4% active; AID 1529;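 active = binding response more than 3 SD above or below the average of its plate-row segment, actives on both sides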;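 note: Alexa488 bead fluorescence after subtracting the streptavidin-only scavenger bead signal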
Target sequence (Q99759 whole entry, looked up): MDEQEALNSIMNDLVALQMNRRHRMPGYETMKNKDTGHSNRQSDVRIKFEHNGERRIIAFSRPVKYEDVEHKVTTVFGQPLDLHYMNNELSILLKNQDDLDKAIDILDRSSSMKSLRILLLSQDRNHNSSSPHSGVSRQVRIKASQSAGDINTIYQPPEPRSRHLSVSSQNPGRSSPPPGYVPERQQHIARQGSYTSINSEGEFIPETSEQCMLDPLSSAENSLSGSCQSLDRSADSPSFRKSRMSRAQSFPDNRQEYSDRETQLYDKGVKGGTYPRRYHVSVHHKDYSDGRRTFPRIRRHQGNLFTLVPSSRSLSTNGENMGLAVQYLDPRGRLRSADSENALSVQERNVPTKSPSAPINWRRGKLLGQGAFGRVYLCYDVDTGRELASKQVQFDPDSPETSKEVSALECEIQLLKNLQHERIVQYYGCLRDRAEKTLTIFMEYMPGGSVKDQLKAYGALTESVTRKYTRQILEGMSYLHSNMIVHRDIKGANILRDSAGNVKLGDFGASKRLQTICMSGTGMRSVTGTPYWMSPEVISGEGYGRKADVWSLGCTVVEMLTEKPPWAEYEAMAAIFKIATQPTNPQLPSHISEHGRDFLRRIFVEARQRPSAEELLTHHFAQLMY
MEKK2mut PB1 HTS: signal of MEK5 binding to mutant human MEKK2 PB1 domain; bead flow cytometry, Alexa488-MEK5 binding to MEKK2 mutant; percent response, % at 10 µM; 290,000 tested, 0.35% active; AID 1530; in the data active = percent response above about 24%, passing the limit was not always enough
MEKK2wt confirm: raises or lowers MEK5 binding to wildtype human MEKK2, retest; bead flow cytometry, Alexa488-MEK5 binding to MEKK2 WT; actives lie on both sides; 5,900 tested, 2.4% active; binding response (% of control), % at 10 µM; shares compounds with MEKK3 PB1 HTS; in the data active = binding response below about 16% or above about 210%; inactive = in between
MEKK2mut-MEK5: signal of MEK5 binding to mutant human MEKK2, retest | percent response, % at 10 µM | 5,900 tested, 2% active | AID 1893 | bead flow cytometry, Alexa488-MEK5 binding to MEKK2 mutant | shares compounds with MEKK3 PB1 HTS; in the data active = percent response mostly above about 71%, no sharp cut-off; inactive = mostly below about 38%;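 note: higher means compound restores mutant binding toward wildtype level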
MEKK3 confirm: confirmation of inhibitors of MEK5 binding to human MEKK3; 5,900 tested, 1.8% active; shares compounds with MEKK3 PB1 HTS; bead flow cytometry, Alexa488-MEK5 binding to MEKK3; stronger effect = lower value; binding response (% of control), % at 10 µM;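 active = binding response below 72% of control, or above a set upper limit, though filed actives all read lower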;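 note: 100% = DMSO only wells and 0% = binding blocked by excess unlabeled MEK5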
* marks the source's active call; other numbers are inactive results; · = no result given; [ ] = remark or other dose.

SMILES	CRFR2-BP ag	MEKK2 WT-MEK5	ABCB6 inh MLPCN	CRFBP-R2 block	MEKK3 PB1 HTS	MEKK2mut PB1 HTS	MEKK2wt confirm	MEKK2mut-MEK5	MEKK3 confirm
CCC1=NN(C(=O)CCc2ccccc2)C(O)(C(F)(F)F)C1 (stereo not given)	0	95	97	-15	92	-5	·	·	·
CCCNC(=O)NC(=O)CN1C(=O)NC(C)(c2ccc3ccccc3c2)C1=O (stereo not given)	1	103	102	-2	101	-2	·	·	·
CCOC(=O)N1CCN(S(=O)(=O)c2ccc(C(=O)N(CCCN(C)C)c3nc4ccc(Cl)cc4s3)cc2)CC1	1	153*	102	-14	108	30*	132	15	103
CCOc1ccc(CNC(=O)C2CCCN(S(=O)(=O)N3CC(C)CC(C)C3)C2)cc1OC (stereo not given)	-3	98	104	6	102	5	·	·	·
CN(C)c1ccc(/C=C/C(=O)c2cccc(Br)c2)cc1	278*	63*[inhibitor]	100	-346	93	-1	67	-21	92
Cc1onc(-c2ccccc2Cl)c1C(=O)O/N=C(\N)c1ccccc1	0	112	92	-15	106	10	·	·	·
CCc1nn(C(CC)C(=O)NCc2cccc(OC)c2OC)c(=O)c2cc3occc3n12 (stereo not given)	-2	103	94	8	99	2	·	·	·
Cc1ccccc1N1CCN(C2CCCN(C(=O)CCC3(C)CC3)C2)CC1 (stereo not given)	-1	104	95	6	105	4	·	·	·
COc1ccc2cc3c(N)nn(C(=O)c4ccccc4[N+](=O)[O-])c3nc2c1	-2	98	104	-52	72*[inhibitor]	-1	95	-3	97
COc1ccc(C(=O)Nc2cc(OC)ccc2OC)cc1	-2	·	93	-4	·	·	·	·	·
O=C(CN(c1cccc(Br)c1)S(=O)(=O)c1ccccc1)N/N=C/c1cc([N+](=O)[O-])ccc1O	0	·	103	-21	·	·	·	·	·
c1ccc(CCNCCCOc2cccc3ccccc23)cc1	0	161*	95	-8	118	33*	151	37	108
O=c1[nH]c2ccccc2nc1/C=C/c1ccccc1	0	85	100	-2	95	-13	·	·	·
CCOC(=O)c1sc(N)nc1C(F)(F)F	-1	·	90	-11	·	·	·	·	·
Clc1ccccc1CNCC1CCCO1 (stereo not given)	0	110	97	1	108	27*	104	5	104
COc1ccc(C2/C=C\CN(S(=O)(=O)c3ccc(C)cc3)CC(=O)N2Cc2ccc(F)cc2)cc1 (stereo not given)	3	158*	94	-3	129*	2	102	1	100
COc1ccc(C(C(N)=O)c2ncc(C(F)(F)F)cc2Cl)cc1 (stereo not given)	1	131	102	-7	150*	7	106	4	105
COc1ccc(/C=C/c2nc3ccccc3n2Cc2ccccc2OC)cc1	0	105	101	2	151*	5	111	3	107
O=C(Nc1cccc(-c2csc(Nc3ccc(Cl)cc3)n2)c1)c1cccc(C(F)(F)F)c1	1	96	95	-5	123*	9	117	0	106
O=C1Nc2cc(C(=O)NCC3CCCO3)ccc2S/C1=C/c1ccccc1F (stereo not given)	-1	101	88	-8	104	4	·	·	·
O=C(c1ccco1)N1CCN(C(=O)N2c3ccccc3Sc3ccccc32)CC1	0	90	100	-9	78*[inhibitor]	-8	97	-4	96
